Laboratory results: PubChem BioAssay AID624172 (National Center for Advancing Translational Sciences (NCATS), 2012)
Screen size: about 380,000 compounds; about 25 (0.007%) were called active. Calls come from the whole dose curve; as a rule, active = well fitted activation curve with a large enough effect; inconclusive = small, poorly fitted or top-dose-only effect; inactive = no such curve, though single readings can be large or run the other way. Not all results are given here.

Target: Glucagon-like peptide 1 receptor (Homo sapiens) (UniProt P43220)
Test: qHTS of GLP-1 Receptor Agonists
Settings: HEK293 GLP-1R CRE-luciferase, luminescence, 4-6 h, cells express a hypersensitive GLP-1R form; series mostly up to 45.6 µM
Source text: The overall goal of this project was to develop a novel assay for discovering small molecule ligands for class B1 G protein-coupled receptors (GPCRs). Very few agonists (or inverse agonists) with generally weak activity for this entire group of physiologically important receptors are known to date. To establish proof-of-principle that this critical bottleneck can be overcome with a suitable screening approach, our studies focused on the class B1 receptor for glucagon-like peptide-1 (GLP-1R), a potential therapeutic target for diabetes and neurodegenerative disease.
The assay was developed in a "mix and measure" format using a cell-based functional readout. Toward this goal, stably transfected HEK293 cell clones were established that co-express (i) a cAMP-responsive luciferase reporter gene, and (ii) GLP-1Rs that upon ligand interaction either stimulate (agonists) or inhibit (inverse agonists) luciferase activity. In different cell lines to be used for screening, expressed GLP-1Rs are specifically optimized for high sensitivity detection of either weak agonists (hypersensitive receptor) or inverse agonists (constitutively active receptor mutant). In addition, control cell lines were developed that express either the cAMP-responsive reporter gene without recombinant GLP-1Rs (enabling initial exclusion of GLP-1R independent effects of candidate probes), or the reporter gene together with wild type GLP-1Rs (for confirmation of probe activity at this receptor), or the reporter gene in combination with the constitutively active orphan receptor GPR119 (enabling initial exclusion of GLP-1R independent inhibitory effects of candidate inverse agonists).
To that end, this assay was optimized for 1536-well format and screened against the MLSMR.
NIH Molecular Libraries Probe Production Network [MLPCN]
NIH Chemical Genomics Center [NCGC]
PI Name: Martin Beinborn, Tufts Medical Center
In a white solid 1536-well plate, 6 uL of cells are dispensed in DMEM without phenol red, 10% Nu serum, and 1% pen-strep medium. The plates are then incubated for 12 hours at 37 deg C at 5% CO2 before 23 nL of compounds are added. After a 4-6 hr incubation at37 deg C and 5% CO2, 3 uL of detection reagent are added and after a 12 min incubation at RT, a luminescent read is obtained on the ViewLux.

Glucagon-like peptide 1 receptor (Homo sapiens), sequence (P43220 whole entry, looked up): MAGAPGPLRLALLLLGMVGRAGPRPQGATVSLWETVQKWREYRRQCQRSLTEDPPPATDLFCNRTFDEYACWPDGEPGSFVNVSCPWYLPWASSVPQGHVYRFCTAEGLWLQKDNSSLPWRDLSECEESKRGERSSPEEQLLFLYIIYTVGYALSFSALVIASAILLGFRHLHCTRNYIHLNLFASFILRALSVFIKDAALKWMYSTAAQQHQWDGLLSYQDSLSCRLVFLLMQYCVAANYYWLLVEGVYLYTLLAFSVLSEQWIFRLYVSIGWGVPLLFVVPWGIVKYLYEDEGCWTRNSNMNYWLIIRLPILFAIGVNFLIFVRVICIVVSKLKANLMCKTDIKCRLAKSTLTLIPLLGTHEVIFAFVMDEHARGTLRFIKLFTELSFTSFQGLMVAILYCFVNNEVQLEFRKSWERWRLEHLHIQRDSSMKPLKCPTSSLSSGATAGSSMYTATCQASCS

outcome, inactive:
CC1=Nc2cc(C(=O)N3CCC(C)CC3)ccc2Sc2ccc(Cl)cc21, Cc1cn([C@H]2CC(F)[C@@H](CO)O2)c(=O)[nH]c1=O (some centres not stated), Cc1cccc(-n2c(=O)c3c(c4cc(C)ccc4n3C)n(CC(=O)Nc3ccccc3Cl)c2=O)c1, O=C(O)CCCCC(=O)O, Cc1ccc(CCNC(=O)Cn2c(-c3cccs3)cc3cc(F)ccc32)cc1, CC(C)(O)c1ccccc1CC[C@H](SCC1(CC(=O)O)CC1)c1cccc(/C=C/c2ccc3ccc(Cl)cc3n2)c1, CO/N=C(\C(=O)N[C@@H]1C(=O)N2C(C(=O)O)=C(Cn3nnc(C)n3)CS[C@H]12)c1csc(N)n1, COc1ccc(CCNC(=O)CCCCn2c(=O)c3ccccc3n(Cc3ccccc3C)c2=O)cc1OC, CCOc1ccc(CNCCSc2nnnn2C)cc1, CC(O)COc1ccccc1 (configuration not stated), Cc1ccc(C(=O)Nc2ccc(OCc3cc(=O)n4c5c(sc4n3)CCCC5)cc2)cc1, COc1cc([C@@H]2c3cc4c(cc3[C@@H](O[C@@H]3O[C@@H]5CO[C@@H](C)O[C@H]5[C@H](O)[C@H]3O)[C@H]3COC(=O)[C@H]23)OCO4)cc(OC)c1OP(=O)(O)O, Cn1c(=O)c2c(nc(NCCc3ccccc3)n2Cc2ccccc2Br)n(C)c1=O, COc1ccccc1-c1ccnc2[nH]n(-c3ccccc3)c(=O)c12, CN(C)CCCn1c(-c2ccc(Cl)cc2)csc1=Nc1ccccc1, COc1cc(C[C@H]2NCCc3cc(O)c(O)cc32)cc(OC)c1OC, O=C(Nc1cccc2cccnc12)c1cccc2c(Br)cccc12, COc1ccc(CCNC(=O)CCc2c(C)nc3c(c(C)nn3-c3ccc(C)c(C)c3)c2C)c(OC)c1OC, CCn1cc(C(=O)OCC(=O)Nc2cc(C)cc(C)c2)c(=O)c2ccc(C)nc21, CN(CC(=O)Nc1ccccc1F)S(=O)(=O)c1ccc2c(c1)c(=O)n(C)c(=O)n2C, Cc1c(O)cc2c(c1C)O[C@](C)(CCC[C@H](C)CCC[C@H](C)CCCC(C)C)CC2, COc1ccc(C2(C#N)CCC(C(=O)O)CC2)cc1OC1CCCC1 (configuration not stated), Cc1ccc(NC(=O)c2oc3ccccc3c2NC(=O)Cc2cccs2)cc1, NNc1nnc(NN)c2ccccc12, O=C(C1CCCN(S(=O)(=O)c2cccc3nonc23)C1)N1CCN(c2ccccc2F)CC1 (configuration not stated), COc1cccc(NC(=O)N(Cc2cn(C)c3ccccc23)C2CCCCCC2)c1, COc1ccc2[nH]c3c(c2c1)CCN(C(=O)CCC1CCCC1)C3c1ccc(F)cc1 (configuration not stated), Nc1ccccc1N, NNc1nnc(Cc2ccncc2)c2ccccc12, CC(=O)OCC(=O)[C@@]1(O)CC[C@@H]2[C@H]3CCC4=CC(=O)C=C[C@]4(C)[C@]3(F)[C@@H](O)C[C@@]21C, CCC(CC)C(=O)N1CCc2cc(OC)c(OC)cc2C1COc1ccc(F)cc1 (configuration not stated), CCC[C@H]1C(=O)N2C(N(C)C)=Nc3ccc(C)cc3N2C1=O, C=C1C(=CC=C2CCC[C@@]3(C)[C@@H]2CC[C@H]3[C@H](C)CCCC(C)C)C[C@@H](O)C[C@@H]1O, O=C1C(c2[nH]c3ccccc3c2O)=Nc2ccccc21, CC(=O)OC[C@H]1O[C@@H](O[C@H]2[C@H](O)[C@@H](OC(=O)c3ccccc3C(=O)O)[C@H](O)O[C@@H]2COC(C)=O)[C@H](O)[C@@H](OC(=O)c2ccccc2C(=O)O)[C@@H]1O, COc1ccc(CNC(=O)c2cc3cccc(OC)c3oc2=O)cc1, O=C(C1CC1)N1CCc2cc(Br)cc(S(=O)(=O)N3CCN(c4ccccc4F)CC3)c21, O=C(O)CCC(=O)O, COc1ccc(OC)c([C@H](O)CNC(=O)CN)c1, O=C(NC1CCCCC1)c1ccc2c(c1)N(Cc1ccc(Cl)cc1)C(=O)c1ccccc1S2=O (configuration not stated), Cc1ccc(C)c(CN2C(=O)c3ccccc3S(=O)c3ccc(C(=O)N4CCOCC4)cc32)c1 (configuration not stated), COc1ccc(S(=O)(=O)NCCSc2nnnn2-c2ccccc2)cc1, CC(=O)OC1C([N+]2(C)CCCCC2)C[C@H]2C3CC[C@H]4C[C@H](OC(C)=O)C([N+]5(C)CCCCC5)CC4(C)C3CCC12C (some centres not stated), CCOC(=O)Cc1cccc(-c2cc(CCCCCCc3ccc(O[C@H]4O[C@H](COC(C)=O)[C@@H](OC(C)=O)[C@H](OC(C)=O)[C@@H]4OC(C)=O)c(-c4cccc(CC(=O)OCC)c4)c3)ccc2O[C@H]2O[C@H](COC(C)=O)[C@@H](OC(C)=O)[C@H](OC(C)=O)[C@@H]2OC(C)=O)c1, O=C(CCn1c(=O)c2ccccc2n(Cc2ccc(Cl)cc2)c1=O)NCc1ccc2c(c1)OCO2, COc1ccc(-c2nc3ccccc3s2)cc1NC(=O)COc1ccccc1C, CSc1ccc(C2C(C(=O)Nc3ccccc3)=C(C)Nc3nc4ccccc4n32)cc1 (configuration not stated), O=C(O)[C@@H](S)[C@H](S)C(=O)O, CCC(C)C1OC2(C=CC1C)CC1CC(C/C=C(/C)C(OC3CC(OC)C(OC4CC(OC)C(NC(C)=O)C(C)O4)C(C)O3)C(C)/C=C\C=C3\COC4C(O)C(C)=CC(C(=O)O1)C34O)O2 (configuration not stated), CC1(C)OC[C@@H](COC(=O)CCc2ccc(OC[C@@H](O)CNCCNC(=O)N3CCOCC3)cc2)O1, CCc1nc2onc(C)c2c(=O)n1CC(=O)O, CC1=C(C(=O)OCC2CCCCC2)C(c2c(F)cccc2Cl)CC(=O)N1 (configuration not stated), CCCCCn1c(CCNC(=O)c2ccc(F)cc2)nc2ccccc21, O=c1cc2nc(-c3ccccc3)nc(SCCOc3ccc(Cl)cc3)n2[nH]1, C[C@H]1C[C@H]2[C@@H]3CCC4=CC(=O)C=C[C@]4(C)[C@@H]3C(=O)C[C@]2(C)[C@@]1(O)C(=O)CO, COc1cc2c(cc1OC)CC(=O)N(CCCN(C)C[C@H]1Cc3cc(OC)c(OC)cc31)CC2, COc1cccc(CNC(=O)c2ccc3c(Cl)c4c(nc3c2)CCCC4)c1, COc1cccc(C(=O)NC2(C(F)(F)F)C(=O)Nc3c2c(=O)[nH]c(=O)n3-c2ccc(C)cc2)c1 (configuration not stated), Cc1ccc(C)c(N2CCN(C(=O)CN3C(=O)COc4ccc(S(=O)(=O)N5CCCCCC5)cc43)CC2)c1, CCn1cc(C(=O)N(C)Cc2ccccc2)c(=O)c2cc(S(=O)(=O)N3CCCCCC3)ccc21, Cc1cccc(Cc2c(C)nc3nc(SCc4ccccc4Cl)nn3c2C)c1, Oc1ccccc1-c1nc2ccc(Cl)cn2c1Nc1ccc2c(c1)OCCO2, COc1cc(C(=O)Nc2ccc(OCc3cc(=O)n4cc(C)sc4n3)cc2)cc(OC)c1OC, COc1ccc(NC(=O)C2CCCN(S(=O)(=O)c3cccc4nonc34)C2)cc1Cl (configuration not stated), CCC(C)[C@@H](N)C(=O)O (some centres not stated), CCCc1c2oc(C(=O)O)cc(=O)c2cc2c(=O)cc(C(=O)O)n(CC)c12, CCCCCCCCCCCCCCCCO, O=S(O)CNc1ccc(S(=O)(=O)c2ccc(NCS(=O)O)cc2)cc1, CCCN(CC)[C@@H](CC)C(=O)Nc1c(C)cccc1C, CN1CC(O)c2cc(N=NC(N)=O)c(O)cc21 (configuration not stated), O=C(Cn1nc(C(F)(F)F)c2c1CCCC2)Nc1ccc(Cl)cc1, CCOc1ccc(OCC)c(NC(=O)CN(c2ccc(C)cc2)S(=O)(=O)c2c(C)n[nH]c2C)c1, CCOC(=O)c1ccc(NC2=CC(c3ccc(OCC)cc3)N(c3ccc(C(=O)OCC)cc3)C2=O)cc1 (configuration not stated), CN(Cc1ccccc1)c1ncnc2onc(-c3ccc(F)cc3)c12, O=C(Nc1ccc(O)cc1)c1ccccc1O, O=P(O)(O)OC[C@H](O)CO, COc1cccc(NC(=O)C2CCN(c3cc(C)nc4c(-c5ccc(Cl)cc5)c(C)nn34)CC2)c1, COC(=O)CC1Oc2ccccc2-n2cc(-c3ccccc3)nc21 (configuration not stated), CCOC(=O)c1cccc(NS(=O)(=O)c2cn(C)c(C)n2)c1, CCOc1ccc(N(CC)C(=O)C2CCN(S(=O)(=O)c3cccc4nonc34)CC2)cc1, COc1ccnc(C[S@@](=O)[C@@H]2Nc3ccc(OC(F)F)cc3N2)c1OC, O=C(Nc1c(-c2ccc(F)cc2)nc2ccccn12)c1cccc(F)c1, CC1(C)OC2CO[C@]3(COS(N)(=O)=O)OC(C)(C)OC3C2O1 (some centres not stated), COC(=O)c1scc(-c2ccccc2)c1S(=O)(=O)Nc1ccccc1, COc1ccc(C)cc1NC(=O)C(=O)NCCc1sc(-c2cccc(C)c2)nc1C, COc1ccc(-c2noc(CCC(=O)N(C)c3ccccc3C)n2)cc1, C/C=C/C=N/NC(=O)c1ccncc1, COc1ccc2cc(CNc3ccc(OC)c(OC)c3)c(=O)n(CC(=O)Nc3ccccc3F)c2c1, COc1cc2[nH]c(C)c(CCN3CCN(c4ccccc4)CC3)c2cc1OC, COC(=O)C1=C(c2ccccc2)c2ccccc2S(=O)(=O)N1CC(=O)Nc1ccccc1C(F)(F)F, COc1cc(C(CC(=O)NCCC(C)C)N2Cc3ccccc3C2=O)cc(OC)c1OC (configuration not stated), CC1(C)[C@H](O[C@H]2O[C@H](C(=O)O)[C@@H](O)[C@H](O)[C@H]2O[C@@H]2O[C@H](C(=O)O)[C@@H](O)[C@H](O)[C@H]2O)CC[C@@]2(C)[C@H]1CC[C@]1(C)[C@H]2C(=O)C=C2[C@H]3C[C@@](C)(C(=O)O)CC[C@]3(C)CC[C@]21C
